This passage reports outcome and Potency results from PubChem BioAssay (Tox21).

SMILES strings stand for the structures. Values joined by “and” are separate entries in the source; they are usually repeats but may differ in a detail not shown here. Identical values can stand only once. Inconclusive results are not listed. Some structures have more than one record in an assay (separate samples or runs), and their calls can disagree. Active and inactive are the calls of the source. Unless noted, calls come from the whole dose curve; as a rule, active = well fitted curve in the direction sought with a large enough effect in the repeat runs; inconclusive = weak or mixed curves; inactive = no such curve, though single readings can be large; an effect the other way counts as inactive or inconclusive.

The nature of experiment [1]: qHTS assay to identify small molecule antagonists of the glucocorticoid receptor (GR) signaling pathway - cell viability counter screen (AID 720693). Note: nearly all actives have a fitted effect of over 55% in size. In general terms: In qHTS, concentration-response curves come from the screen itself.
A short description of experiment [2]: qHTS assay for identifying genotoxic compounds that show differential cytotoxicity against isogenic chicken DT40 cell lines with known DNA damage response pathways - wild type cell line (AID 743012). Note: nearly all actives have a fitted effect of over 60% in size. Note: potency is the fitted concentration of half-maximal effect. In short, it runs like this:
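Quantitative HTS on parental DT40 cells: 40 h compound treatment at 37 C/5% CO2, with viability then determined by CellTiter-Glo luminescence. Values serve as the DNA repair-proficient reference for differential cytotoxicity.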

Experiment [3] in a line: qHTS assay for identifying genotoxic compounds that show differential cytotoxicity against isogenic chicken DT40 cell lines with known DNA damage response pathways - Rev3 mutant cell line (AID 743014). Note: nearly all actives have a fitted effect of over 55% in size. Note: potency is the fitted concentration of half-maximal effect.
The nature of experiment [4]: qHTS assay for identifying genotoxic compounds that show differential cytotoxicity against isogenic chicken DT40 cell lines with known DNA damage response pathways - Rad54/Ku70 mutant cell line (AID 743015). Note: nearly all actives have a fitted effect of over 60% in size. Note: potency is the fitted concentration of half-maximal effect.
The nature of experiment [5]: qHTS assay to identify small molecule antagonists of the androgen receptor (AR) signaling pathway using the MDA cell line - cell viability counter screen (AID 743041; note: nearly all actives have a fitted effect of over 45% in size). In short, it runs like this: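 MDA-kb2 AR-luc cells (MMTV-luciferase, AR/GR responsive) treated with compounds plus R1881 agonist for 16 h at 37C. CellTiter-Fluor added at 15.5 h; fluorescence read after 30 min in the same wells.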

Experiment [6] can be described thus: qHTS assay to identify small molecule antagonists of the thyroid receptor (TR) signaling pathway - cell viability counter screen (AID 743064). Note: nearly all actives have a fitted effect of over 50% in size. Note: potency is the fitted concentration of half-maximal effect. In a few lines: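 In-well cytotoxicity read by CellTiter-Fluor (30 min, 37 C) following 23.5 h exposure of GH3 cells bearing a TRE-luciferase sensor. Compounds were added alongside 1 nM (final) T3 to drive TR transactivation.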

Experiment [7] is described as follows: qHTS assay to identify small molecule antagonists of the thyroid receptor (TR) signaling pathway (AID 743065). Note: nearly all actives have a fitted effect of over 55% in size. Note: potency is the fitted concentration of half-maximal effect. In short, it runs like this:
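GH3.TRE-Luc rat pituitary cells (two TREs driving luciferase) were dosed with compound, then stimulated with 1 nM T3 (final) for 23.5 h at 37 C. ONE-Glo luminescence was the read-out, with CellTiter-Fluor fluorescence as the cytotoxicity counter-screen.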

Experiment [8] has as its system thyroid hormone receptor (rat, GH3 cells). The experiment is described as follows: qHTS assay to identify small molecule agonists of the thyroid receptor (TR) signaling pathway (AID 743066; calls by dose curve).
A short description of experiment [9]: qHTS assay to identify small molecule antagonists of the estrogen receptor alpha (ER-alpha) signaling pathway - cell viability counter screen (AID 743074; calls by dose curve;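 note: HEK293 cells carrying ER-alpha-UAS-bla reporter stimulated with 17beta-estradiol; nearly all actives have a fitted effect of over 45% in size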; note: potency is the fitted concentration of half-maximal effect).
Experiment [10] is described as follows: qHTS assay to identify small molecule antagonists of the estrogen receptor alpha (ER-alpha) signaling pathway using the BG1 cell line - cell viability counter screen (AID 743081).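 Note: compound given together with 17beta-estradiol as the ER stimulus; series mostly up to about 70 µM; nearly all actives have a fitted effect of over 45% in size.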
The next experiment has as its target Aromatase (Homo sapiens) (UniProt P11511). The experiment is described as follows: qHTS assay to identify aromatase inhibitors (AID 743083). Note: nearly all actives have a fitted effect of over 55% in size. Note: potency is the fitted concentration of half-maximal effect.
Experiment [11] can be described thus: qHTS assay to identify small molecule antagonists of the androgen receptor (AR) signaling pathway - cell viability counter screen (AID 743033; note: nearly all actives have a fitted effect of over 45% in size).
Experiment [12] concerns the target Estrogen receptor (Homo sapiens) (UniProt P03372). The experiment is described as follows: qHTS assay to identify small molecule antagonists of the estrogen receptor alpha (ER-alpha) signaling pathway (AID 743069; active = well fitted curve in the direction sought with a large enough effect in the signal ratio in the repeat runs, not every such curve was filed as active; the % refers to the signal ratio). In a few lines: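 HEK293 ER-alpha-UAS-bla GripTite cells, held overnight in 2% charcoal-stripped FBS, 5,000 cells/well, preincubated 4 h, then compound plus 17beta-estradiol for 18 h at 37C. Beta-lactamase read by LiveBLAzer B/G FRET substrate, 2 h at room temperature.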

Experiment [13] has the same target. The experiment is described as follows: qHTS assay to identify small molecule agonists of the estrogen receptor alpha (ER-alpha) signaling pathway (AID 743075; calls by dose curve).
The target is the same in experiment [14]. The experiment is described as follows: qHTS assay to identify small molecule agonists of the estrogen receptor alpha (ER-alpha) signaling pathway using the BG1 cell line (AID 743079). Note: nearly all actives have a fitted effect of over 20% in size.
A short description of experiment [15]: qHTS assay to identify small molecule antagonists of the estrogen receptor alpha (ER-alpha) signaling pathway using the BG1 cell line (AID 743080; calls by dose curve;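 note: BG1 cells stimulated with 17beta-estradiol alongside compound; series mostly up to about 70 µM; nearly all actives have a fitted effect of over 25% in size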). In short, it runs like this: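 Luciferase inhibition measured with ONE-Glo after 30 min at RT in BG1Luc4E2 cells given test compounds and 17beta-estradiol for 21.5 h at 37 C; CellTiter-Fluor viability read in the same wells beforehand.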

The target in experiment [16] is Androgen receptor (Homo sapiens) (UniProt P10275). The experiment is described as follows: qHTS assay to identify small molecule antagonists of the androgen receptor (AR) signaling pathway (AID 743035; active = well fitted inhibition curve with a large enough effect in the signal ratio in the repeat runs, not every such curve was filed as active; the % refers to the signal ratio). In a few lines:
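Cell line: GeneBLAzer AR-UAS-bla GripTite (HEK293). Stimulus: R1881 added after compound. Exposure: 16 h, 37C, 5% CO2. Readout: LiveBLAzer B/G FRET fluorescence after 2 h at room temperature.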

Experiment [17] has the same target. As to the kind of experiment: qHTS assay to identify small molecule agonists of the androgen receptor (AR) signaling pathway (AID 743036; active = well fitted activation curve with a large enough effect in the signal ratio in the repeat runs, with a control signal flat, not every such curve was filed as active; the % refers to the signal ratio). In a few lines: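 Activation was read as beta-lactamase FRET signal from LiveBLAzer B/G substrate, added for 2 h at room temperature. Before that, GeneBLAzer AR-UAS-bla GripTite (HEK293) cells had 16 h compound exposure at 37C.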

Experiment [18] shares this target. As to the kind of experiment: qHTS assay to identify small molecule agonists of the androgen receptor (AR) signaling pathway using the MDA cell line (AID 743040; note: nearly all actives have a fitted effect of over 20% in size). In short, it runs like this: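 MDA-kb2 breast carcinoma cells carrying MMTV-luciferase (responsive to AR and GR), plated 5 h then treated 16 h with compounds at 37C, 0% CO2. Read-out was ONE-Glo luminescence after 30 min at room temperature.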

For experiment [19] the target is unchanged. As to the kind of experiment: qHTS assay to identify small molecule antagonists of the androgen receptor (AR) signaling pathway using the MDA cell line (AID 743042; note: nearly all actives have a fitted effect of over 55% in size). In short, it runs like this:
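MDA-kb2 breast carcinoma cells carrying MMTV-luciferase (AR/GR responsive) were co-treated with compounds and the agonist R1881 for 16 h at 37C. Inhibition read as ONE-Glo luminescence; CellTiter-Fluor fluorescence measured in parallel for cytotoxicity.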

Sequence of Aromatase (Homo sapiens) (P11511 whole entry, looked up): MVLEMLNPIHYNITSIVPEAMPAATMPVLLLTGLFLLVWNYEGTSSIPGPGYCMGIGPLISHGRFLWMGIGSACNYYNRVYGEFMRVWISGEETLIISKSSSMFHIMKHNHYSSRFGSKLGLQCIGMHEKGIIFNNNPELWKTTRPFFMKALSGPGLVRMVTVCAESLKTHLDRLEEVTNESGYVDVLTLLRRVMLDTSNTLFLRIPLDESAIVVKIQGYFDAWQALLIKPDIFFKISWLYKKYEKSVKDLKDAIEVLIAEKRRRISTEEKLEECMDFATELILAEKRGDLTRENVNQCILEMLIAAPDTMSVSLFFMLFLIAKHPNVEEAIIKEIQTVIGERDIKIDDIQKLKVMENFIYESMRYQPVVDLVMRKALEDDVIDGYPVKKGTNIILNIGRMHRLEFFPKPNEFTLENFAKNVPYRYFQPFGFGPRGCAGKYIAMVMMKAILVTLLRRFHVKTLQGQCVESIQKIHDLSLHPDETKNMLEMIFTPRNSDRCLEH
Sequence of Androgen receptor (Homo sapiens) (P10275 whole entry, looked up): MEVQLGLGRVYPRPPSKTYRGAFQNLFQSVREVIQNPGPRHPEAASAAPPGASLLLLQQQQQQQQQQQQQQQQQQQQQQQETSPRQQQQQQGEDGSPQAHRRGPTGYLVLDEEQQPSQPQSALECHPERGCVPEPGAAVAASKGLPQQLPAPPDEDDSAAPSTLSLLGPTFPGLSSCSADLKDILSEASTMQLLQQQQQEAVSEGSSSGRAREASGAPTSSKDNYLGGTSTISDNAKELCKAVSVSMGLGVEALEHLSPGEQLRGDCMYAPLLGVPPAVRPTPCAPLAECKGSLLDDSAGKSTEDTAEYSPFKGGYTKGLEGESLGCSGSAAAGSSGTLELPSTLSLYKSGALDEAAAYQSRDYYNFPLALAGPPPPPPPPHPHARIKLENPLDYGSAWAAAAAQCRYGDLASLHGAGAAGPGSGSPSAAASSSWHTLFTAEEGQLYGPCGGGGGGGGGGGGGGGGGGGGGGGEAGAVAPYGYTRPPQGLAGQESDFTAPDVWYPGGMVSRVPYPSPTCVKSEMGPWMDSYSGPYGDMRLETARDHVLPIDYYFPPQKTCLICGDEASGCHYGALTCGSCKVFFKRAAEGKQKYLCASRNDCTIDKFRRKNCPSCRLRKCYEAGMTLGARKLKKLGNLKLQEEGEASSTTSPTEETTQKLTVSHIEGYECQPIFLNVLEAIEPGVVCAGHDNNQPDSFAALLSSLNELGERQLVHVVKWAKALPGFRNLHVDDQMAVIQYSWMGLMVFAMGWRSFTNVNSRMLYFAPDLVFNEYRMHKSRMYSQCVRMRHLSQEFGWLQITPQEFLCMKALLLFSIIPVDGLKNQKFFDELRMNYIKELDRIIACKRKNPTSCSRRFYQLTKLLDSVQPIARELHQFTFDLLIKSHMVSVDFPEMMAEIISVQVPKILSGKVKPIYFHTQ
Sequence of Estrogen receptor (Homo sapiens) (P03372 whole entry, looked up): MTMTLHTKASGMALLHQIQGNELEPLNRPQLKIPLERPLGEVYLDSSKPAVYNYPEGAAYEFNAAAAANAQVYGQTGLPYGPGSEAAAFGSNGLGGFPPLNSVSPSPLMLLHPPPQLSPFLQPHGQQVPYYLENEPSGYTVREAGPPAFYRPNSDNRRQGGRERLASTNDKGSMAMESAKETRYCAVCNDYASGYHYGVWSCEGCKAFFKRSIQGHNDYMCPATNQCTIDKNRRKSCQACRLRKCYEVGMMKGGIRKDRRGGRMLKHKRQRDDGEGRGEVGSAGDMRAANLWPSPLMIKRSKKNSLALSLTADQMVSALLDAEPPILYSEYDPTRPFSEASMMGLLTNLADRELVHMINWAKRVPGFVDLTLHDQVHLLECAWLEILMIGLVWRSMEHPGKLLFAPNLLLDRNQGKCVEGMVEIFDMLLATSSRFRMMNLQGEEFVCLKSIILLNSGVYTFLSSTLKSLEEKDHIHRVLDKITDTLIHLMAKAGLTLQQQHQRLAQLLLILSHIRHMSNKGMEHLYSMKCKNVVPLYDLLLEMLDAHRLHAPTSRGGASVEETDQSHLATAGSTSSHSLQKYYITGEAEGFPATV

For the compound `CC(C)(C)C(O)(CCc1ccc(Cl)cc1)Cn1cncn1` (centres undefined), the result in experiment [1], in experiment [5], in experiment [8] and in experiment [10] was inactive. In addition, the Potency in experiment [2] was 61.1 µM (active); in [3], 61.9 µM (active) and 61.1 µM (active); in experiment [4], 69.4 µM (active) and 61.1 µM (active); in experiment [6], 68.6 µM (active); in experiment [7] it was 61.9 µM (active) and 61.1 µM (active); in the experiment with Aromatase (Homo sapiens) it was 27.6 µM (active) and 48.6 µM (active). The Potency result in experiment [9] is “inactive”.
Take `C1CN2CCN1CC2`: the call in [1], in experiment [11], in [5], in experiment [8] and in experiment [10] was inactive. The Potency result in [3], in [4], in experiment [6], in [7], in [12] and in experiment [13] was “inactive” each time. The Potency entry (in experiment [14]; in experiment [15]; with Aromatase (Homo sapiens)) was “inactive” in each case. For the same compound, the Potency entry in [9] is “inactive and 4.36 µM (active)”.
`CN1C(=O)CN=C(c2ccccc2)c2cc(Cl)ccc21`: the compound was classed as inactive in experiment [1], in experiment [11], in [5], in [8] and in experiment [10]. Further, the Potency result in experiment [2], in experiment [3], in [6] and in experiment [9] was “inactive” throughout.
On to `CC(C)(Cl)Cl`, for which the compound was called inactive in [1], in experiment [11], in experiment [5], in [8] and in experiment [10]. In addition, the Potency result in experiment [2], in experiment [3], in experiment [4], in [6], in experiment [7] and in [9] was “inactive” in each case. For the same compound, the Potency result with Aromatase (Homo sapiens) was “inactive”.
Regarding `NCC(O)c1ccc(O)cc1` (centres undefined), the compound was classed as inactive in experiment [1], in experiment [11], in [5], in experiment [8] and in [10]. Besides, the Potency result in experiment [2], in [3], in [4], in experiment [6], in [7] and in [9] was “inactive” throughout. Further, in the experiment with Aromatase (Homo sapiens), the Potency result was “inactive”.
In the case of `c1cc2c3c(cccc3c1)CC2`, the outcome in experiment [1], in experiment [11], in experiment [17], in [18], in experiment [5] and in [19] was inactive. Besides, the call in [8] and in experiment [10] was inactive. For the same compound, the Potency result in experiment [3], in [16], in experiment [6], in [7], in [12] and in [9] was “inactive” each time. In addition, the Potency entry (in [13]; in [14]; in [15]; with Aromatase (Homo sapiens)) was “inactive” each time. Further, in experiment [4], the Potency entry was “inactive and 61.1 µM (active)”.
`CN=C=S`: the compound was called inactive in [1], in [11], in [5], in experiment [8] and in experiment [10]. The Potency result in experiment [2], in [3], in experiment [4], in [7], in [12] and in [9] was “inactive” each time. For the same compound, the Potency entry (in [13]; in [14]; in [15]; with Aromatase (Homo sapiens)) was “inactive” throughout.
Consider `OC(O)C(Cl)(Cl)Cl`, for which the compound was classed as inactive in experiment [1], in experiment [11], in [5], in [8] and in [10]. The Potency entry in experiment [2], in experiment [3], in experiment [4], in [6], in experiment [7] and in experiment [9] was “inactive” in each case. Besides, the Potency entry with Aromatase (Homo sapiens) is “inactive”.
For `CN(C)N=O`, the outcome in experiment [1], in experiment [11], in experiment [5], in [8] and in experiment [10] was inactive. Besides, the Potency entry in [2], in experiment [3], in experiment [4], in experiment [6], in experiment [7] and in experiment [9] was “inactive” throughout. In addition, in the experiment with Aromatase (Homo sapiens), the Potency entry was “inactive”.
In the case of `CCCN(CCC)c1c([N+](=O)[O-])cc(C(F)(F)F)cc1[N+](=O)[O-]`, the result in experiment [1], in [11], in experiment [17], in experiment [18], in experiment [5] and in experiment [19] was inactive. For the same compound, the compound was classed as inactive in experiment [8] and in experiment [10]. The Potency result in experiment [3], in experiment [4], in experiment [16], in [12], in experiment [9] and in experiment [13] was “inactive” in each case. For the same compound, the Potency result (in experiment [14]; in [15]; in the experiment with Aromatase (Homo sapiens)) was “inactive” in each case.
